The target of experiment [1] is Tyrosine-protein kinase Lck (Homo sapiens) (UniProt P06239). To be noted: at 10 µM.
Experiment [2] has the same target. As to conditions: at 1 µM.
For experiment [3] the target is unchanged. As to conditions: at 10 µM. The source holds these as a separate data set.
The target in experiment [4] is Tyrosine-protein kinase Lyn (Homo sapiens) (UniProt P07948). To be noted: at 1 µM.
Experiment [5] shares this target. As to conditions: at 10 µM.
For experiment [6], the target named is Mitogen-activated protein kinase 3 (Homo sapiens) (UniProt P27361). As to conditions: at 10 µM.
Chain of Mitogen-activated protein kinase 3 (Homo sapiens) (P27361 whole entry): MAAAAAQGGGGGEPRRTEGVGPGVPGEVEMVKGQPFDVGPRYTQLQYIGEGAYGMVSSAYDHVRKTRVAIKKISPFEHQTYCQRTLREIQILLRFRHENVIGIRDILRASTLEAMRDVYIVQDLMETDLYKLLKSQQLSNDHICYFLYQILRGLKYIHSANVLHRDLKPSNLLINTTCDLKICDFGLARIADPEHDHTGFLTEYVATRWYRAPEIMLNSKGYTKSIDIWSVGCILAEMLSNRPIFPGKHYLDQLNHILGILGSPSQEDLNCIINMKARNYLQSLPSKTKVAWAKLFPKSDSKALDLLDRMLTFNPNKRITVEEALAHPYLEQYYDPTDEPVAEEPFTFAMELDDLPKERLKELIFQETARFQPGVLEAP
Experiment [7] has as its target Mitogen-activated protein kinase 1 (Homo sapiens) (UniProt P28482). To be noted: at 1 µM.
For experiment [8] the target is unchanged. To be noted: at 10 µM.
For experiment [9], the target named is MAP kinase-activated protein kinase 2 (Homo sapiens) (UniProt P49137). As to conditions: at 1 µM.
Chain of MAP kinase-activated protein kinase 2 (Homo sapiens) (P49137 whole entry, looked up): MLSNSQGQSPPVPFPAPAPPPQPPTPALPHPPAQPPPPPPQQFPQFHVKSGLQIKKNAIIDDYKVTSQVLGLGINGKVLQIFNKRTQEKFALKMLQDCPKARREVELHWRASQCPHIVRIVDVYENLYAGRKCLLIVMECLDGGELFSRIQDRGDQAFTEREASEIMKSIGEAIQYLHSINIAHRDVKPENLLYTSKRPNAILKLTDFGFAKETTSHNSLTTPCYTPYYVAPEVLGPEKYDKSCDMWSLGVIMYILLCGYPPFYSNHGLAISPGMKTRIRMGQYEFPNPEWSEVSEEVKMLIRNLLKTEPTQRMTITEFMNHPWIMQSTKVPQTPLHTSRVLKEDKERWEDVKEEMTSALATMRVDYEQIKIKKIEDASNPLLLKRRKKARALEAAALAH
Experiment [10] addresses Mitogen-activated protein kinase 3 (Homo sapiens) (UniProt P27361). To be noted: at 1 µM.

Chain of Tyrosine-protein kinase Lyn (Homo sapiens) (P07948 2-512 limits assumed): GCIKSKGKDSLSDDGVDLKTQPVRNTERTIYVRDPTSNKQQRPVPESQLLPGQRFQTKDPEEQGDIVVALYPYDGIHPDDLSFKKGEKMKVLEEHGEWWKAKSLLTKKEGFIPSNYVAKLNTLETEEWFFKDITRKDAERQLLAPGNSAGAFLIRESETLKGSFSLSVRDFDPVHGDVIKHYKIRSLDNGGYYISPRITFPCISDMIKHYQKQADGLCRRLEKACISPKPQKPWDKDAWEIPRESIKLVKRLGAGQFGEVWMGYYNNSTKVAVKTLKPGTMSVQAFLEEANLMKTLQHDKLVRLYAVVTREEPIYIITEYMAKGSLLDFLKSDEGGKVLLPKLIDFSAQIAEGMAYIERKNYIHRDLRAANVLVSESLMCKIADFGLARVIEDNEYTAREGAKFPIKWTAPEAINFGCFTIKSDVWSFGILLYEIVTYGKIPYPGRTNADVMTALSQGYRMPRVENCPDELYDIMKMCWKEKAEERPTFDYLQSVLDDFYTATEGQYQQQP
Chain of Mitogen-activated protein kinase 1 (Homo sapiens) (P28482 whole entry): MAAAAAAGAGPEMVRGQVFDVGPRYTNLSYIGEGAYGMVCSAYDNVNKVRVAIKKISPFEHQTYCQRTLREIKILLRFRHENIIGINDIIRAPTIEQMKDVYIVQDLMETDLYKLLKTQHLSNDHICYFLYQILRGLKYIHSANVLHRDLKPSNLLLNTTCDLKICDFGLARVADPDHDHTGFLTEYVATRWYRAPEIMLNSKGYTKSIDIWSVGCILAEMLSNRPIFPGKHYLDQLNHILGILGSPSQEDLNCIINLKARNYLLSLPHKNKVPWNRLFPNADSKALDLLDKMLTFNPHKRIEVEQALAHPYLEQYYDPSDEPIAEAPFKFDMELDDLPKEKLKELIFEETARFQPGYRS
Chain of Tyrosine-protein kinase Lck (Homo sapiens) (P06239 2-509 limits assumed): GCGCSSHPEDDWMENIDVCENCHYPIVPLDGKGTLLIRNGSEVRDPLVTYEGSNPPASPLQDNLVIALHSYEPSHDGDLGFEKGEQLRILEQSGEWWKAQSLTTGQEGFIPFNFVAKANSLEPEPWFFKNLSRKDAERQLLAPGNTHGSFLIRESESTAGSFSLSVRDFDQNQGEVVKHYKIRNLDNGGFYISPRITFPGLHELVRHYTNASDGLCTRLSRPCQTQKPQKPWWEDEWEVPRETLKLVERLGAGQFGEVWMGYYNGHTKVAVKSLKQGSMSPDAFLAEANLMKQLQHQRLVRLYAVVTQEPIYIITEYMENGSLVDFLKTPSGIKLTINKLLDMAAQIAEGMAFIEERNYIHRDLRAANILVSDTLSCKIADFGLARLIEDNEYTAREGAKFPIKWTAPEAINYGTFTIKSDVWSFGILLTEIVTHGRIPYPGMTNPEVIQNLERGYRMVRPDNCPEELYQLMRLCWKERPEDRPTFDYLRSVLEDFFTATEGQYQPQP

On to `CCN(CC)C(=O)c1ccc(Nc2nc(OCC3CCCCC3)c3nc[nH]c3n2)cc1`, for which the residual activity came out at 3% in experiment [1]; 20% in experiment [2]; 7% in [3]; 20% in experiment [4]; 1% in [5]; 29% in experiment [6]. The residual activity in [7] came out at 99%; in [8] it was 42%; in experiment [9], 81%.

Consider `Oc1c2ccccc2c2c3c(cccc13)N=N2`, for which the residual activity in experiment [1] was 69%; in [2], 89%; in experiment [3], 43%; in experiment [4], 70%; in experiment [5], 30%; in experiment [10], 59%. Besides, the residual activity in experiment [6] was determined as 72%; in experiment [7] it was 88%; in experiment [8], 55%; in experiment [9] it was 79%.

Consider `CC(=O)c1ccc(N2CCOCC2)cc1O`, for which the residual activity in experiment [4] is 105%; in experiment [5], 98%; in [10], 91%; in experiment [6], 89%; in [9], 100%.

Consider `O=C(Nc1cccc(Nc2cc(Nc3cccc(C(F)(F)F)c3)ncn2)c1)C1CC1`, for which the residual activity was found to be 29% in experiment [1]; 85% in experiment [2]; 81% in experiment [3]; 62% in experiment [4]; 18% in experiment [5]; 96% in [10]. For the same compound, the residual activity in [6] amounted to 85%; in experiment [7], 102%; in experiment [8] it was 103%; in [9] it was 89%.

In the case of `Cc1nc2cc3nc(-c4cccs4)cnc3cc2n1C`, the residual activity in experiment [1] is 54%; in experiment [2] it was 89%; in [3] it was 48%; in experiment [4], 91%; in experiment [5], 32%; in experiment [10], 114%. The residual activity in [6] was determined as 95%; in [7] it was 100%; in experiment [8], 103%; in experiment [9], 104%.

On to `O=c1c2ccccc2[nH]c(=S)n1CCN1CCC(=C(c2ccc(F)cc2)c2ccc(F)cc2)CC1`, for which the residual activity in experiment [1] was 107%; in experiment [2] it was 83%; in experiment [3], 65%; in [4], 83%; in experiment [5], 46%; in experiment [10], 88%. Besides, the residual activity in experiment [6] was 61%; in [7], 103%; in [8], 80%; in [9] it was 97%.

As to `c1ccc2c(-c3ccncc3)c[nH]c2c1`, the residual activity in experiment [1] is 79%; in experiment [2], 94%; in experiment [3] it was 101%; in [4] it was 105%; in [5] it was 91%; in experiment [10], 77%. Moreover, the residual activity in experiment [6] amounted to 87%; in [7], 101%; in [8] it was 99%; in experiment [9] it was 90%.

Consider `CNc1cc2c(Nc3cccc(Br)c3)ncnc2cn1`, for which the residual activity stood at 19% in [1]; 73% in experiment [2]; 79% in [3]; 10% in [4]; 5% in [5]; 86% in experiment [10]. Moreover, the residual activity in experiment [6] came to 95%; in experiment [7], 102%; in experiment [8], 96%; in experiment [9], 119%.

As to `Oc1ccc(Nc2nc(-c3ccc(Cl)cc3)cs2)cc1`, the residual activity in [1] came to 103%; in [2], 98%; in [3], 79%; in experiment [4], 84%; in experiment [5], 56%; in [10], 96%. Further, the residual activity in experiment [6] came to 81%; in experiment [7], 114%; in experiment [8] it was 107%; in experiment [9] it was 108%.

Consider `COc1cccc(-c2cc(=O)c3ccccc3o2)c1N`, for which the residual activity in experiment [1] stood at 85%; in experiment [2], 103%; in experiment [3] it was 93%; in [4], 93%; in experiment [5], 80%; in experiment [10] it was 106%. The residual activity is 90% in experiment [6], 114% in experiment [7], 96% in [8] and 99% in experiment [9].

With `O=C1NC(=O)c2cc(Nc3ccc(F)cc3)c(Nc3ccc(F)cc3)cc21`, the residual activity in [1] was determined as 26%; in experiment [2] it was 77%; in [3], 44%; in [4], 35%; in [5] it was 7%; in [10], 79%. Besides, the residual activity worked out at 57% in experiment [6], 103% in experiment [7], 99% in experiment [8] and 90% in experiment [9].

For `Cc1cccc(-c2[nH]c(C(C)(C)C)nc2-c2ccc3c(c2)OCO3)n1`, the residual activity stood at 86% in experiment [1]; 95% in experiment [2]; 92% in [3]; 91% in experiment [4]; 76% in [5]; 90% in experiment [10]. The values for the residual activity in experiment [6], in experiment [7] and in experiment [9] were 94%, 105% and 92%, respectively.

Consider `COc1cc2ncnc(N3CCN(C(=O)Nc4ccc(Oc5ccccc5)cc4)CC3)c2cc1OC`, for which the residual activity in experiment [1] worked out at 59%; in experiment [2], 92%; in experiment [3], 68%; in experiment [4], 98%; in experiment [5] it was 100%; in [10], 76%. Besides, the residual activity amounted to 95% in [6], 106% in [7], 105% in [8] and 99% in experiment [9].

Consider `C[C@@H](N)[C@H]1CC[C@H](C(=O)Nc2ccncc2)CC1`, for which the residual activity was 99% in experiment [4]; 100% in [5]; 113% in experiment [10]; 109% in [6]; 102% in experiment [7]; 105% in experiment [8].

Take `COc1ccc(OC)c2c(=S)c3ccccc3[nH]c12`: the residual activity in experiment [1] worked out at 101%; in experiment [2] it was 103%; in experiment [3] it was 92%; in experiment [4], 80%; in [5], 84%; in [10], 97%. Besides, the residual activity in experiment [6] turned out to be 112%; in experiment [7] it was 111%; in experiment [8], 101%; in experiment [9], 102%.

Turning to `O=C(O)c1ccc2c3c1cccc3c(=O)n1c3ccccc3nc21`, the residual activity in experiment [1] was 109%; in experiment [2], 95%; in experiment [3], 79%; in experiment [4] it was 96%; in experiment [5], 87%; in experiment [10] it was 117%. Also, the residual activity in experiment [6] came out at 77%; in experiment [7], 123%; in experiment [8], 96%; in experiment [9] it was 86%.

`O=C1Nc2ccccc2/C1=C1/Nc2ccccc2/C1=N\OCCC(O)CO` (stereo not drawn): the residual activity in experiment [1] is 5%; in experiment [2] it was 5%; in experiment [3], 8%; in experiment [4], 4%; in [5] it was -1%; in experiment [7], 108%. For the same compound, the residual activity in experiment [9] was 78%.

As for `Cc1cncc2cccc(S(=O)(=O)N3CCCN(C(=O)CN)C[C@H]3C)c12`, the residual activity in experiment [1] turned out to be 68%; in [2], 84%; in [3], 78%; in experiment [4] it was 82%; in experiment [5], 46%; in [10], 79%. In addition, the residual activity is 86% in experiment [6] and 88% in [9].

Turning to `CCC(=O)Nc1ccc2ncnc(Nc3cccc(Br)c3)c2c1`, the residual activity in experiment [1] is 67%; in experiment [2] it was 77%; in experiment [3] it was 75%; in [4] it was 28%; in experiment [5], 5%; in experiment [10], 83%. Also, the residual activity is 85% in experiment [6], 93% in [7], 94% in experiment [8] and 88% in [9].

Turning to `O=C1Nc2ccc(Br)cc2/C1=C\c1cc2c([nH]1)CCCC2`, the residual activity in [4] was determined as 21%; in experiment [5] it was 22%; in experiment [7], 104%; in [8] it was 106%; in experiment [9], 108%.

On to `COc1ccc(C(=O)Nc2sc3c(c2C(N)=O)CCCC3)cc1OC`, for which the residual activity in [1] turned out to be 103%; in experiment [2] it was 88%; in [3], 84%; in [4], 69%; in experiment [5], 46%; in [10] it was 97%. Besides, the residual activity is 86% in [6], 111% in experiment [7], 109% in experiment [8] and 70% in [9].

In the case of `N#Cc1cnc2cnc(NCc3cccnc3)cc2c1Nc1ccc(F)c(Cl)c1`, the residual activity in experiment [1] was 20%; in [2], 14%; in experiment [3], 7%; in [5], 1%; in [6], 75%; in experiment [9] it was 51%.

Take `c1ccc(-c2n[nH]c3c2oc2ccccc23)cc1`: the residual activity in [4] was 68%; in [5], 30%; in experiment [10] it was 86%; in experiment [6] it was 80%.

As to `Cc1cc(Nc2nc(-c3ccccc3)nc3ccccc23)n[nH]1`, the residual activity in experiment [1] is 6%; in [2], 36%; in experiment [3], 13%; in experiment [4], 9%; in experiment [5], 4%; in experiment [7] it was 106%.

`Cn1nc2c3c(cccc31)C(=O)c1ccccc1-2`: the residual activity was 93% in experiment [1]; 106% in [2]; 86% in [3]; 89% in experiment [4]; 50% in [5]; 83% in experiment [10]. Moreover, the results for the residual activity in experiment [6], in [8] and in experiment [9] were 96%, 97% and 77%, respectively.

Regarding `Cc1ccc(NC2=CC(=O)c3sc(C)nc3C2=O)cc1`, the residual activity in experiment [1] worked out at 80%; in experiment [2], 92%; in experiment [3] it was 98%; in experiment [4] it was 80%; in experiment [5] it was 71%; in experiment [10], 102%. Besides, the residual activity is 120% in experiment [6], 108% in [7], 106% in experiment [8] and 85% in experiment [9].

In the case of `c1ccc(-c2n[nH]cc2-c2ccnc3ccccc23)nc1`, the residual activity in experiment [1] came to 71%; in [2], 91%; in experiment [3], 66%; in experiment [4], 90%; in [5], 24%; in [10], 88%. The residual activity is 83% in experiment [6], 96% in experiment [7], 109% in experiment [8] and 101% in experiment [9].

Consider `COc1cc2ncnc(Nc3ccc(O)c(Br)c3)c2cc1OC`, for which the residual activity in experiment [1] was 7%; in experiment [2], 21%; in experiment [3], 10%; in experiment [4], 7%; in experiment [5], -2%; in experiment [10] it was 68%. Moreover, the residual activity in [6] came out at 45%; in experiment [7], 98%; in experiment [8], 75%; in experiment [9] it was 106%.

In the case of `CO[C@@H]1[C@H](N(C)C(=O)c2ccccc2)C[C@H]2O[C@]1(C)n1c3ccccc3c3c4c(c5c6ccccc6n2c5c31)C(=O)NC4`, the residual activity turned out to be 5% in [1]; 5% in experiment [2]; 6% in experiment [3]; 6% in [4]; 2% in [5]; 75% in experiment [10]. The figures for the residual activity in experiment [7], in [8] and in experiment [9] were 101%, 98% and 75%, respectively.

Source of the values: ChEMBL document CHEMBL2218924, “A broad activity screen in support of a chemogenomic map for kinase signalling research and drug discovery” (Biochem J, 2013).
